{"source": "PubChem BioAssay (NCATS)", "note": "Where “and” joins values, the source holds several entries; their conditions need not be identical. Identical values can stand only once. Results filed as inconclusive are left out. Where a call stands in place of a potency, no number is given. Calls of active or inactive are those of the source. Calls follow the shape of the dose curve; as a rule, active = well fitted curve in the direction sought with a large enough effect; inconclusive = small, poorly fitted or top-dose-only effect, or another doubt; inactive = no such curve, though single readings can be large; an effect the other way counts as inactive or inconclusive. Potency is read from the fitted curve at half-maximal effect.", "data": [{"test": "qHTS of pediatric cancer cell lines to identify multiple opportunities for drug repurposing: Primary screen for OHS-50 cells (AID 1347103); also: nearly all actives have a fitted effect of over 40% in size", "details": "OHS-50 osteosarcoma viability, CellTiter-Glo luminescence, 48 h; series mostly up to 57.3 µM", "procedure,_shortened": "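Cells (500-1,000/well) rested 5 h, then received compounds for 48 h; metabolically active cells were measured by CellTiter-Glo luminescence. Final concentrations spanned up to 46 µM (MIPE, 11-point) or 0.59 nM-46 µM (NPC, 8-point) in primary screens, 11-point in follow-ups.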", "values": [{"smiles": "Cc1cc2c(C(C)C)c(O)c(O)c(C=O)c2c(O)c1-c1c(C)cc2c(C(C)C)c(O)c(O)c(C=O)c2c1O", "Potency": "11 µM (active) and 19.3 µM (active)"}, {"smiles": "NS(=O)(=O)c1cc2c(cc1Cl)NC=NS2(=O)=O", "Potency": "inactive"}, {"smiles": "COc1cc2c(cc1OC)CN(CCc1ccc(NC(=O)c3cccc4c(=O)c5cccc(OC)c5[nH]c34)cc1)CC2", "Potency": "inactive"}, {"smiles": "CC1(C)SCCN(S(=O)(=O)c2ccc(OCC#CCO)cc2)[C@@H]1C(=O)NO", "Potency": "inactive"}, {"smiles": "CCCc1nc2c(C)cc(-c3nc4ccccc4n3C)cc2n1Cc1ccc(-c2ccccc2C(=O)O)cc1", "Potency": "inactive"}, {"smiles": "CC(C)NCC(O)COc1ccc(COCCOC(C)C)cc1", "note": "(stereo not drawn)", "Potency": "inactive"}, {"smiles": "NCCc1ccc(O)c(O)c1", "Potency": "inactive"}, {"smiles": "Oc1ccc(C2CNCCc3c2cc(O)c(O)c3Cl)cc1", "note": "(stereo not drawn)", "Potency": "inactive"}, {"smiles": "CCc1ccc(CCOc2ccc(CC3SC(=O)NC3=O)cc2)nc1", "note": "(stereo not drawn)", "Potency": "inactive"}, {"smiles": "O=c1n(CCCN2CCN(c3cccc(Cl)c3)CC2)nc2ccccn12", "Potency": "inactive"}, {"smiles": "Cc1cnc(NC(=O)C2=C(O)c3ccccc3S(=O)(=O)N2C)s1", "Potency": "inactive"}, {"smiles": "Nc1ccc(S(=O)(=O)Nc2ccnn2-c2ccccc2)cc1", "Potency": "inactive"}, {"smiles": "NC(=O)c1cnccn1", "Potency": "inactive"}, {"smiles": "CCCCNc1cc(C(=O)O)cc(S(N)(=O)=O)c1Oc1ccccc1", "Potency": "inactive"}, {"smiles": "Cc1[nH]c(=O)c(C#N)cc1-c1ccc2nccn2c1", "Potency": "inactive"}, {"smiles": "OC(CCN1CCCCC1)(c1ccccc1)C1CC2C=CC1C2", "note": "(stereo not drawn)", "Potency": "inactive"}, {"smiles": "NC(=O)c1ccc(I)c([N+](=O)[O-])c1", "Potency": "inactive"}, {"smiles": "CC(c1cc2ccccc2s1)N(O)C(N)=O", "note": "(stereo not drawn)", "Potency": "inactive"}, {"smiles": "O=C1CCC(N2C(=O)c3ccccc3C2=O)C(=O)N1", "note": "(stereo not drawn)", "Potency": "inactive"}, {"smiles": "O=C(O)COCCN1CCN(C(c2ccccc2)c2ccc(Cl)cc2)CC1", "note": "(stereo not drawn)", "Potency": "inactive"}, {"smiles": "CC(C)(Sc1ccc(CCN(CCCCC2CCCCC2)C(=O)NC2CCCCC2)cc1)C(=O)O", "Potency": "inactive"}, {"smiles": "Clc1cccc(Cl)c1NC1=NCCN1", "Potency": "inactive"}, {"smiles": "CC(C[N+](C)(C)C)OC(N)=O", "note": "(stereo not drawn)", "Potency": "inactive"}, {"smiles": "CS(=O)(=O)c1cccc(CNc2nc(Nc3ccc4c(c3)CCC(=O)N4)ncc2C(F)(F)F)c1", "Potency": "6.11 µM (active)"}, {"smiles": "CC(=O)Oc1ccccc1C(=O)O", "Potency": "inactive"}, {"smiles": "O=C(O)CCc1ccc(NCc2cccc(Oc3ccccc3)c2)cc1", "Potency": "inactive"}, {"smiles": "CC(C)(C)NCC(O)c1ccc(O)c(CO)c1", "note": "(stereo not drawn)", "Potency": "inactive"}, {"smiles": "c1ccc([C@H]2CN3CCSC3=N2)cc1", "Potency": "inactive"}, {"smiles": "C[C@]12CCC(=O)C=C1CC[C@@H]1[C@@H]2[C@@H](O)C[C@@]2(C)[C@H]1CC[C@]2(O)C(=O)CO", "Potency": "inactive"}, {"smiles": "CNC[C@H](O)c1cccc(O)c1", "Potency": "inactive"}, {"smiles": "N[C@@H]1CONC1=O", "Potency": "inactive"}]}, {"test": "qHTS of pediatric cancer cell lines to identify multiple opportunities for drug repurposing: Primary screen for RD cells (AID 1347104); also: nearly all actives have a fitted effect of over 55% in size", "details": "RD rhabdomyosarcoma viability, CellTiter-Glo luminescence, 48 h; series mostly up to 46 µM", "procedure,_shortened": "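Cells seeded at 500-1,000 cells/well in growth media, rested 5 hours at 37 degrees C, 5% CO2, then dosed; MIPE compounds at 11-point (from 0.78 nM) and NPC at 8-point (from 0.59 nM) final concentrations. Viability by CellTiter-Glo luminescence after 48 hours.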", "values": [{"smiles": "Cc1cc2c(C(C)C)c(O)c(O)c(C=O)c2c(O)c1-c1c(C)cc2c(C(C)C)c(O)c(O)c(C=O)c2c1O", "Potency": "26.6 µM (active) and 29.6 µM (active)"}, {"smiles": "NS(=O)(=O)c1cc2c(cc1Cl)NC=NS2(=O)=O", "Potency": "inactive"}, {"smiles": "CC1(C)SCCN(S(=O)(=O)c2ccc(OCC#CCO)cc2)[C@@H]1C(=O)NO", "Potency": "inactive"}, {"smiles": "CCCc1nc2c(C)cc(-c3nc4ccccc4n3C)cc2n1Cc1ccc(-c2ccccc2C(=O)O)cc1", "Potency": "inactive"}, {"smiles": "CC(C)NCC(O)COc1ccc(COCCOC(C)C)cc1", "note": "(stereo not drawn)", "Potency": "inactive"}, {"smiles": "NCCc1ccc(O)c(O)c1", "Potency": "inactive"}, {"smiles": "Oc1ccc(C2CNCCc3c2cc(O)c(O)c3Cl)cc1", "note": "(stereo not drawn)", "Potency": "inactive"}, {"smiles": "CCc1ccc(CCOc2ccc(CC3SC(=O)NC3=O)cc2)nc1", "note": "(stereo not drawn)", "Potency": "inactive"}, {"smiles": "O=c1n(CCCN2CCN(c3cccc(Cl)c3)CC2)nc2ccccn12", "Potency": "inactive"}, {"smiles": "CNC(=O)c1ccc(N2C(=S)N(c3ccc(C#N)c(C(F)(F)F)c3)C(=O)C2(C)C)cc1F", "Potency": "inactive"}, {"smiles": "Cc1cnc(NC(=O)C2=C(O)c3ccccc3S(=O)(=O)N2C)s1", "Potency": "inactive"}, {"smiles": "Nc1ccc(S(=O)(=O)Nc2ccnn2-c2ccccc2)cc1", "Potency": "inactive"}, {"smiles": "NC(=O)c1cnccn1", "Potency": "inactive"}, {"smiles": "CCCCNc1cc(C(=O)O)cc(S(N)(=O)=O)c1Oc1ccccc1", "Potency": "inactive"}, {"smiles": "Cc1ccccc1C(OCCN(C)C)c1ccccc1", "note": "(stereo not drawn)", "Potency": "inactive"}, {"smiles": "Cc1[nH]c(=O)c(C#N)cc1-c1ccc2nccn2c1", "Potency": "inactive"}, {"smiles": "OC(CCN1CCCCC1)(c1ccccc1)C1CC2C=CC1C2", "note": "(stereo not drawn)", "Potency": "inactive"}, {"smiles": "NC(=O)c1ccc(I)c([N+](=O)[O-])c1", "Potency": "inactive"}, {"smiles": "CC(c1cc2ccccc2s1)N(O)C(N)=O", "note": "(stereo not drawn)", "Potency": "inactive"}, {"smiles": "O=C1CCC(N2C(=O)c3ccccc3C2=O)C(=O)N1", "note": "(stereo not drawn)", "Potency": "inactive"}, {"smiles": "O=C(O)COCCN1CCN(C(c2ccccc2)c2ccc(Cl)cc2)CC1", "note": "(stereo not drawn)", "Potency": "inactive"}, {"smiles": "Cc1ccc(-n2nc(C(C)(C)C)cc2NC(=O)Nc2ccc(OCCN3CCOCC3)c3ccccc23)cc1", "Potency": "26.4 µM (active)"}, {"smiles": "Clc1cccc(Cl)c1NC1=NCCN1", "Potency": "inactive"}, {"smiles": "CC(C[N+](C)(C)C)OC(N)=O", "note": "(stereo not drawn)", "Potency": "inactive"}, {"smiles": "CS(=O)(=O)c1cccc(CNc2nc(Nc3ccc4c(c3)CCC(=O)N4)ncc2C(F)(F)F)c1", "Potency": "16.6 µM (active)"}, {"smiles": "CC(=O)Oc1ccccc1C(=O)O", "Potency": "inactive"}, {"smiles": "O=C(O)CCc1ccc(NCc2cccc(Oc3ccccc3)c2)cc1", "Potency": "inactive"}, {"smiles": "CC(C)(C)NCC(O)c1ccc(O)c(CO)c1", "note": "(stereo not drawn)", "Potency": "inactive"}, {"smiles": "c1ccc([C@H]2CN3CCSC3=N2)cc1", "Potency": "inactive"}, {"smiles": "C[C@]12CCC(=O)C=C1CC[C@@H]1[C@@H]2[C@@H](O)C[C@@]2(C)[C@H]1CC[C@]2(O)C(=O)CO", "Potency": "inactive"}, {"smiles": "CNC[C@H](O)c1cccc(O)c1", "Potency": "inactive"}, {"smiles": "N[C@@H]1CONC1=O", "Potency": "inactive"}]}]}
